Bioassay records (PubChem)
Hits are enriched below; roughly 2.1% of the tested compounds scored in any of these assays.
ADAM17 inh: ADAM17 inhibition, QFRET primary screen | recombinant ADAM17, EDANS/DABCYL FRET peptide cleavage | hit rate 0.83% among 370,000 | inhibition, % at 6.95 µM | AID 720648 | P78536;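 active = inhibition above the mean of compounds lying between control limits plus 3 SD, set per campaign, cut at about 8.5% in these data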
ADAM10 inh: inhibitors of human ADAM10; O14672; recombinant ADAM10, EDANS/DABCYL FRET peptide cleavage, 3 h; inhibition, % at 7 µM; hit rate 0.62% among 370,000;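 active = inhibition above a per-campaign cutoff equal to the mean of compounds falling between control-based bounds plus 3 SD, cut at about 20% in these data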
Target sequence (O14672 214-748 limits assumed): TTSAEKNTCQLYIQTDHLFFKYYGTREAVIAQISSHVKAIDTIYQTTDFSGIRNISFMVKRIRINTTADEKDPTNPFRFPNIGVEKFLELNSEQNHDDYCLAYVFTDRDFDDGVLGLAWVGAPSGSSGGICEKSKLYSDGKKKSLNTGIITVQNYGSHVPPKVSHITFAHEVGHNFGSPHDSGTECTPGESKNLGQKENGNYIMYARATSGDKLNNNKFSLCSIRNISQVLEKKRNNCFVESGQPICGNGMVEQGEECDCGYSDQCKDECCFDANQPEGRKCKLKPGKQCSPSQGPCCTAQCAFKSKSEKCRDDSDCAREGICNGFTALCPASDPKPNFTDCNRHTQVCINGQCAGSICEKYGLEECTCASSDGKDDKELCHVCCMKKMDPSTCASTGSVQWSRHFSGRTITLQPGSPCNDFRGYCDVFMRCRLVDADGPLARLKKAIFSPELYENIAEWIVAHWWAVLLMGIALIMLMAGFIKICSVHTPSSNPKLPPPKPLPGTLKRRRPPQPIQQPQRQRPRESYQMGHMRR
Rce1 inhib: yeast Ras-converting enzyme inhibition. Q03530. yeast membranes, quenched prenylated peptide cleavage fluorescence. calls only. hit rate 0.27% among 290,000. AID 2563;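 active = fall in fluorescence gain of 50% or more versus controls, with final raw signal at or below 3038400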
PLC-beta3 inh: blocks human PLC-beta3 enzyme activity | Q01970 | Purified PLC-beta3, fluorogenic substrate, fluorescence | inhibition, % at 12.2 µM | hit rate 0.18% among 370,000 | AID 720704; in the data active = inhibition above about 11%
PLCg1 inh: PLC-gamma1 (human) inhibition, primary screen. hit rate 0.84% among 370,000. inhibition, % at 12.2 µM. AID 720700. purified PLC-gamma1, fluorogenic substrate, fluorescence. P19174; in the data active = inhibition above about 9.5%
ADAM10 confirm: human ADAM10 inhibition, confirmation; shares compounds with ADAM10 inh; ADAM10 QFRET peptide cleavage, EDANS fluorescence; inhibition, % at 6.95 µM; hit rate 1% among 2,100;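 active = inhibition above about 20% chosen separately for each screening run, limit read from the data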
ADAM17 ctr: inhibits human ADAM17 in ADAM10 exosite counter-screen; shares compounds with ADAM10 inh; ADAM17 QFRET peptide cleavage, EDANS fluorescence; inhibition, % at 6.95 µM; hit rate 0.5% among 2,100;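 active = mean triplicate inhibition above the solvent-only control wells' mean plus 3 SD, cut at about 12% in these data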
ADAM10 counter: ADAM10 inhibition, counter-screen for ADAM17 exosite hits | AID 743256 | shares compounds with ADAM17 inh | recombinant ADAM10, EDANS/DABCYL FRET peptide cleavage, 3 h | inhibition, % at 6.95 µM | hit rate 47% among 2,900;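 active = mean inhibition over the triplicate runs exceeds the activity threshold set in the earlier primary screen, cut at about 20% in these data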
ADAM17 confirm: confirmation of inhibitors of human ADAM17; recombinant ADAM17, EDANS/DABCYL QFRET peptide cleavage; shares compounds with ADAM17 inh; inhibition, % at 6.95 µM; AID 743257; hit rate 65% among 2,900;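 active = mean inhibition across replicates above the hit cutoff set in the primary screen, cut at about 8.5% in these data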
A number is an active result; - = inactive; . = no result shown; + = active, no number.

SMILES	ADAM17 inh	ADAM10 inh	Rce1 inhib	PLC-beta3 inh	PLCg1 inh	ADAM10 confirm	ADAM17 ctr	ADAM10 counter	ADAM17 confirm
CN(C)c1ccc(-c2nc3ccccn3c2/N=C/c2ccc(Br)cc2)cc1	-	-	-	-	-	.	.	.	.
O=S(=O)(Nc1ccc(F)cc1)N1CCCCCC1	-	-	-	-	-	.	.	.	.
CNC12CCc3cc(OC)c(OC)c(c31)-c1cc3c(cc1C2)OCO3 (configuration not stated)	-	-	.	-	-	.	.	.	.
Cc1cccc(-n2ncc3c(NCc4cccs4)ncnc32)c1	12	23	-	-	-	-	-	-	9.6
COc1ccc(S(=O)(=O)n2nc(-c3ccc(Cl)cc3)cc2N)cc1	9.0	20.6	-	-	-	-	-	-	8.9
Cc1ccc(S(=O)(=O)NCCC2=CCCCC2)cc1C(N)=O	-	-	-	-	-	.	.	.	.
C=CCSc1nc2sc3c(c2c(=O)[nH]1)CCC3	-	-	-	-	-	.	.	.	.
C=CCN1C(=O)/C(=C\c2ccc(Oc3nc(N4CCOCC4)nc(N4CCOCC4)n3)c(OC)c2)SC1=S	-	-	-	-	-	.	.	.	.
Cc1cc(C)n(Cc2ccc(NC(=O)c3ccc(COc4ccccc4Br)cc3)cc2)n1	10.9	28.9	+	-	-	-	-	-	12.4
Cn1c(=O)c2ncn(CC(=O)Nc3nc(-c4ccc(Cl)cc4)cs3)c2n(C)c1=O	-	-	-	-	-	.	.	.	.
Cc1ccc(C(=O)Nc2ccccc2C(=O)NCc2ccco2)cc1	-	-	.	-	-	.	.	.	.
O=S(=O)(c1ccccc1Cl)N1CCCC1c1nc(-c2ccccc2Cl)no1 (configuration not stated)	-	-	-	-	-	.	.	.	.
Cc1cc2c(cc1C)-c1nnnn1C(N1CCCC1)C(=O)N2 (configuration not stated)	-	-	.	-	-	.	.	.	.
Cc1ccccc1-c1cnc(C(O)c2ccc(-c3ccccc3)cc2)[nH]1 (configuration not stated)	9.1	23	.	-	-	-	-	-	-
O=[N+]([O-])c1ccc(-c2nc(Nc3cccc(O)c3)c3ccccc3n2)cc1	13	31	-	-	-	-	-	34	17
Cc1ccc(-c2csc(N3CCC(NS(=O)(=O)c4ccc5c(c4)OCCO5)CC3)n2)cc1	13.0	23.7	-	-	-	-	-	20.1	15.2
O=C(c1ccc(C(F)(F)F)cc1)N1CCC(=O)N(C(COCc2ccc(Cl)cc2)Cc2ccccc2)CC1 (configuration not stated)	9.9	20.4	-	-	-	-	-	-	8.7
COC(=O)[C@]12C[C@H](CC(=O)N3CCCC3)C(=O)N(Cc3ccco3)C1=C[C@H](C1CCCC1)O[C@@H]2C	-	-	.	-	-	.	.	.	.
Cc1cccc(C(=O)NC(=S)N2CCN(C)CC2)c1	-	-	-	-	-	.	.	.	.
CN(C)CCC(C(=O)c1ccccc1)c1cccnc1 (configuration not stated)	-	-	.	-	-	.	.	.	.
Cc1cc(C(O)c2ncc(-c3ccc(Oc4ccccc4)cc3)[nH]2)ccc1F (configuration not stated)	13	21	.	-	-	-	-	37	16
CCOC(=O)C(Cc1nc(OCc2ccccc2)cc(OCc2ccccc2)n1)=NO	8.8	28	.	-	-	-	-	24	12
CCOc1ccc(/C=C/C(=O)Nc2ccc3[nH]c(=O)[nH]c3c2)cc1	-	-	-	-	-	.	.	.	.
Cc1ccc(C(C(=O)NC2CCCC2)N(Cc2ccccc2)C(=O)c2csnn2)o1 (configuration not stated)	-	-	-	-	-	.	.	.	.
